# From PubChem BioAssay AID485367 (National Center for Advancing Translational Sciences (NCATS), 2010)
# Hit rate of the full screen: of about 330,000 compounds, about 560 (0.17%) were called active. About 1% were inconclusive and are not listed. The sample as a whole holds a higher share of actives than the screen did. Unmarked numbers belong to inactive results. The call rests on the fitted dose curve; in most records, active means well fitted inhibition curve with a large enough effect; inconclusive means small, poorly fitted or top-dose-only effect, or effect the other way; inactive means flat fitted curve, though single readings scatter.
# Target: ATP-dependent 6-phosphofructokinase (Trypanosoma brucei brucei) (UniProt O15648)
# Experiment: qHTS Assay to Find Inhibitors of T. brucei phosphofructokinase; further: nearly all actives have a fitted effect of over 60% in size
# Details: T. brucei PFK, ADP-Glo luminescence; series mostly up to 57.5 µM; activity, negative = inhibition: at the top concentration
# From the text: NIH Molecular Libraries Probe Production Network [MLPCN] NIH Chemical Genomics Center [NCGC] Grant: 1 R03 MH092153-01 PI Name: Malcolm Walkinshaw, University of Edinburgh NCGC Assay Overview: Various species of the protozoan family Trypanosomatidae are responsible for a range of serious human diseases in tropical and subtropical areas of the world. […] Many of the disorders caused by trypanosomatids are fatal if left untreated, but most currently used drugs are inefficient and toxic. […] Oxidative metabolism involving the mitochondrial tricarboxylic acid cycle and oxidative phosphorylation are repressed in these parasites, and recent RNA interference (RNAi) experiments have shown that even partial depletion of certain individual glycolytic enzymes can lead to the death of cultured parasites. One such glycolytic enzyme, phosphofructokinase (PFK), catalyzes the formation of fructose-1,6-bisphosphate (F1,6BP) and ADP from fructose-6-phosphate (F6P) and ATP, and in many metabolic circumstances makes an important contribution to the control of flux through the glycolytic pathway. As a specific glycolytic target, PFK is particularly attractive as it catalyzes the first irreversible step in glycolysis, and structural and kinetic studies have shown very substantial and essential differences from corresponding host enzymes, allowing for the discovery of parasite-selective inhibitors. The goal of this screen is to find small-molecule inhibitors of T. brucei PFK using a biochemical assay that measures PFK activity as a function of ADP production. A luminescence-based assay for T. brucei PFK activity has been developed which uses luciferase to detect production of ADP. Traditional luciferase-based nucleotide detection reagents rely on ATP production as a direct substrate for the luciferase reaction; however, PFK catalyzes the transfer of a phosphate from ATP to F6P, resulting in the net depletion of ATP. To directly measure the ADP product of the PFK reaction, we used the ADP-Glo detection kit (Promega), which utilizes two separate reactions to 1) deplete all remaining uncatalyzed ATP and 2) convert all remaining ADP to ATP, which is then detected through a traditional luciferase-coupled reaction. Compounds were screened as a concentration-titration series that ranged from 57 uM to 0.7 nM.
# NCGC Assay Protocol Summary: NCGC Assay Protocol Summary: Substrate buffer was dispensed into white, solid 1536-well plates at 3uL/well in 0.1M triethanolamine (TEA) buffer, pH 8.0, containing final concentrations of 5 mM MgCl2, 0.01% Tween20, 0.5 mM fructose-6-phosphate (F6P) and 0.1mM ATP. Then, 23 nL of compounds or DMSO were delivered to each well using a pin tool. One uL T. brucei PFK (0.1M TEA, 0.01% Tween20, 0.1% bovine serum albumin (BSA) and 1.25nM PFK, final concentrations) was then dispensed, and plates were incubated at room temperature for 45 min. The luminescent detection reagent, ADP-Glo (Promega), was then added in two steps: the first reagent, ADP-Glo (which converts remaining uncatalyzed ATP), was added at 2.5uL/well and incubated for ten minutes at room temperature, and the second component, Kinase Detection reagent (which converts ADP to ATP as a substrate for luciferase-based luminescence), was added immediately after at 5uL/well, followed by one final ten minute room temperature incubation. The plates were measured on a ViewLux plate reader for luminescent signal using a clear filter with a one second exposure. The %Activity was determined from the corrected luminescence values. As no specific T. brucei PFK inhibitors have been identified in the literature, 1x (1.25nM) and 0x PFK enzyme controls (untreated) were included to normalize %Activity of identified inhibitors; 0x enzyme values corresponded to 100%Activity (full inhibition), while 1x PFK enzyme values were used to normalize 0%Activity (no inhibition). Concentration-response curves were fitted to the signals arising from the resulting luminescence. […]
# Potency means the concentration at half of the fitted maximal effect.
# ATP-dependent 6-phosphofructokinase (Trypanosoma brucei brucei), sequence (O15648 whole entry, looked up): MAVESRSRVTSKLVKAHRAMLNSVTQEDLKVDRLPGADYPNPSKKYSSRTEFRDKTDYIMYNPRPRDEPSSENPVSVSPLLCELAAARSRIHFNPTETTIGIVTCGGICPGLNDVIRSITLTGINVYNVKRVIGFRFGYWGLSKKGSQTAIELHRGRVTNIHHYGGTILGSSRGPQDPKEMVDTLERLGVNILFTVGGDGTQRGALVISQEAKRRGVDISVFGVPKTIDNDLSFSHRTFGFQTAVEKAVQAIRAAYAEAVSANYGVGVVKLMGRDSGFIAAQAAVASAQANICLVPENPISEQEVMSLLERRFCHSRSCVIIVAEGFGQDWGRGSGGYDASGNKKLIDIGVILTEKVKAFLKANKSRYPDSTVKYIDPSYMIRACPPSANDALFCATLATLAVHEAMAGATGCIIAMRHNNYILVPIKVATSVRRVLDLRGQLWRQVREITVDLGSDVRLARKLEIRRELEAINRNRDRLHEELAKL
SMILES,"activity, negative = inhibition",Potency
COc1cccc(CNC(=O)CCC2CCCN(C(=O)c3ccc(F)c(Cl)c3)C2)c1 (stereo unspecified),-20.6%,–
O=C1CSC(=S)N1c1ccc(Cl)c(Cl)c1,–,21.3 µM (active)
O=C(O)CCN=C1CCc2ccccc2N1,1.34%,–
Cc1ccc(C(=O)COC(=O)c2cccc(N3C(=O)c4c(C)nc5ccccc5c4C3=O)c2)cc1C,-6.05%,–
N#Cc1ccccc1-n1c(N)c(C(=O)N2CCCC2)sc1=S,0.585%,–
CN(CC(=O)Nc1ccc(F)c(F)c1F)C(=O)C1CC(=O)N(C2CCCC2)C1 (stereo unspecified),2.52%,–
CCOc1ccc(N2C(=O)CSC2=NC#N)cc1,1.09%,–
CCCN(CC(=O)Nc1ccc(OC)c(OC)c1)CC(=O)Nc1ccc(F)c(F)c1F,-5.89%,–
CC(NCC(=O)Nc1ccccc1C(=O)NC1CC1)c1ccccc1Cl (stereo unspecified),1.99%,–
Cc1cc(Nc2cccc(F)c2)n2ncnc2n1,-1.14%,–
CCOc1ccc(Oc2nc(C)cc(OC)n2)nn1,-6.66%,–
NC(=O)c1ccc(Nc2ccc3nonc3c2[N+](=O)[O-])cc1,0.218%,–
O=C(CNS(=O)(=O)c1ccc2ccccc2c1)Nc1ccc(F)c(F)c1F,-1.12%,–
NS(=O)(=O)c1ccc(NC(=S)Nc2ccc(Br)c(Cl)c2)cc1,–,9.53 µM (active)
O=C(COC(=O)CCC(=O)c1cccs1)NCc1ccco1,–,6.75 µM (active)
CC(C)(C)OC(=O)C[C@@H]1C/C=C\C[C@@H](CC(=O)N[C@@H](CO)Cc2ccccc2)C(=O)N2CCC[C@H]2COC1=O,-0.476%,–
COC(=O)COc1ccc2c(c1C)O/C(=C\c1ccco1)C2=O,-12.5%,–
CCOC(=O)C1C(=O)C=C(c2ccc(OC)cc2)CC1c1ccco1 (stereo unspecified),1.24%,–
O=C(C1CCN(c2nnc(-n3cccc3)s2)CC1)N1CCc2ccccc2C1,-0.0102%,–
Cc1nn(C(C)CC(=O)O)c(C)c1C (stereo unspecified),-4.85%,–
O=C(NCc1ccc(Cl)c(Cl)c1)c1cccnc1,–,23.9 µM (active)
COCc1ccc(C(=O)N2CCc3c([nH]c4ccccc34)C2c2ccccn2)s1 (stereo unspecified),-0.831%,–
CCOc1ccc(NCCC(=O)c2ccc3c(c2)OCO3)cc1,0.639%,–
Cc1nc(SCc2ccc(F)cc2)c([N+](=O)[O-])[nH]1,1.96%,–
C=CCOc1ccc(/C=C/C(=O)OCC(=O)NC2CCCCCC2)cc1,1.83%,–
O=C(COc1nsnc1N1CCOCC1)Nc1ccccc1Cl,2.58%,–

SMILES,"activity, negative = inhibition",Potency
O=C(Nc1ccncc1)c1ccc(Cl)c([N+](=O)[O-])c1,–,26.9 µM (active)
COc1ccc(Cl)cc1NC(=O)NC(C)C(C)(C)C (stereo unspecified),0.905%,–
COc1ccc(CNC(=O)C(NS(=O)(=O)c2cccc3nsnc23)C(C)C)cc1 (stereo unspecified),-7.82%,–
O=C(CSc1nnc(N2CCOCC2)n1-c1cccc(F)c1)N1CCN(c2ccccn2)CC1,-1.48%,–
O=C(NCC(=O)N1CCCC(C(F)(F)F)C1)c1ccccc1F (stereo unspecified),-6.74%,–
COc1ccc(NS(=O)(=O)c2ccc(C)c(C(=O)NNC(=O)c3csc(N4CCOCC4)n3)c2)cc1,-10%,–
CCOc1cccc(/C=N/N2C(=O)CSC2=S)c1O,–,7.57 µM (active)
O=C(OCC(=O)N1CCc2ccccc21)c1ccc([N+](=O)[O-])cc1,17.6%,–
CCOc1cc(CNn2c(C)nnc2SCC(=O)NC(C)(C)C)ccc1OCC(=O)NC(C)(C)C,-0.0385%,–
OC(CNCC1CCCO1)Cn1c2ccc(Br)cc2c2cc(Br)ccc21 (stereo unspecified),-2.71%,–
Nc1ccccc1SC(C[N+](=O)[O-])c1ccccc1 (stereo unspecified),–,13.5 µM (active)
O=C(COC(=O)c1cc[n+]([O-])cc1)Nc1ccc(Cl)c(C(F)(F)F)c1,-23.6%,–
O=C(COC(=O)c1cccs1)NCc1cccs1,0.216%,–
O=C(CN(CC1CCCO1)C(=O)CNS(=O)(=O)c1ccc(F)cc1)NCc1ccco1 (stereo unspecified),-5.87%,–
COc1cccc(N=c2oc3c(C)ncc(CO)c3cc2C(N)=O)c1,-0.59%,–
O=C1CSC(=S)N1c1ccc(O)cc1,-1.23%,–
CC1CCC(NS(=O)(=O)c2ccc3c(c2)n(C)c(=O)c(=O)n3C)CC1 (stereo unspecified),1.11%,–
CCN(CC(=O)Nc1cccc(S(=O)(=O)N2CCCCC2)c1)Cc1ccccc1,3.5%,–
O=C(COC(=O)c1cccc(Cl)c1)Nc1ccc2[nH]c(=O)[nH]c2c1,-4.67%,–
O=C(CCN1C(=O)C2C3C=CC(C3)C2C1=O)Oc1ccc2ccccc2c1 (stereo unspecified),2.74%,–
CN1CCN(c2ccc(S(=O)(=O)N3CCOCC3)cc2NC(=O)CCc2ccccc2)CC1,1.42%,–
Cc1ccc(-n2c(N)c(C(=O)N3CCOCC3)sc2=S)c(C)c1,-2.32%,–
Cc1ccc(OCCCCc2c(C)n[nH]c2C)cc1,0.85%,–
COc1ccccc1NS(=O)(=O)N(C)C,0.142%,–
O=C(COC(=O)C12CC3CC(CC(C3)C1)C2)NCc1ccco1,3.92%,–
